# High-throughput results: PubChem BioAssay, National Center for Advancing Translational Sciences (NCATS)
# An excerpt weighted towards active compounds, which were near 17% of everything screened.
# TDP1 cell CPT – growth inhibition of DT40 Tdp1-/-;hTDP1 cells with camptothecin (screen for TDP1 inhibitors); chicken DT40 Tdp1-/-;hTDP1 cells + 20 nM CPT, ATP luminescence, 48 h; Potency, µM (highest dose often 46.2 µM), for inactives: at the highest dose activity change, negative = growth inhibition, most hits filed as inhibitors; 12% of 420,000 active; AID 686979; note: % is set by controls: 0 for no effect and ±100 for the full control effect; nearly all actives have a fitted effect of over 55% in size
#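 Cell growth measured by CellTiter-Glo luminescence after a minimum 48 h, 37 C compound exposure with 20 nM CPT in Tdp1-knockout DT40 cells stably expressing hTDP1, seeded 400/well; qHTS titration format.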
# HT1080 IDH1KD tx – kills HT-1080 cells with IDH1 knockdown. 2% of 360,000 active. Potency, µM (doses to about 46.1 µM), for the others: at the top dose activity, negative = toxicity, most hits filed as cytotoxic. HT-1080 IDH1 knockdown viability, ATP luminescence, 48 h;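 note: 0% = DMSO wells and -100% = cell-free medium wells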
#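 IDH1KD HT-1080 cells, 750/well, RPMI + 5% FBS; compound pinned after 2 h settling; 48 h, 37 °C; CellTiter-Glo luminescence; % activity normalised to DMSO and no-cell wells; curves fitted, classed by r2 and efficacy.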
# HT1080NT lethal – kills 2HG-producing HT-1080-NT fibrosarcoma cells; HT-1080-NT fibrosarcoma viability, CellTiter-Glo ATP luminescence, 48 h; Potency, µM (highest dose often 46.1 µM), for inactives: at the highest dose activity, negative = less viability, usual class: cytotoxic; 1.6% of 360,000 active;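 note: NT is the 2HG producing partner of a matched IDH1 knockdown line; 0% = DMSO-treated cells and -100% = media-only wells without cells; nearly all actives have a fitted effect of over 55% in size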
#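 Toxicity toward the 2HG-producing NT line was scored as %Activity, normalised to DMSO and no-cell wells, from CellTiter-Glo luminescence after 48 hours' treatment.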
# HepG2 viability – counter-screen for TGF-b inhibitors: cytotoxicity in HepG2 cells | Potency, µM (titrated, usually from 46.1 µM), without a hit: at the highest dose activity change, negative = cytotoxicity, actives largely listed as cytotoxic | AID 588856 | HepG2 CAGA-GFP viability, ATP luminescence, 18 h | 0.76% of 410,000 active
#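 HepG2 CAGA-GFP cells (1000/well, DMEM with 1% FBS) received compound, then TGF-beta at 500 pg/mL final, and were incubated 18 hours at 37 degrees C. Viability was read by CellTiter-Glo luminescence. Media-only wells were set as complete cell-killing and DMSO as no toxicity.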
# TGFb inhibitor – inhibitors of TGF-b signaling; HepG2 CAGA-GFP TGF-b/SMAD3 reporter, GFP fluorescence, 18 h; TGF-beta stimulated, 500 pg/mL final; Potency, µM (highest dose often 46.1 µM), for the others: top-dose activity, negative = inhibition, hits mostly inhibitors; 1.2% of 410,000 active; AID 588855; note: % is set by controls: 0 for no effect and ±100 for the full control effect; nearly all actives have a fitted effect of over 65% in size
#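 GFP signal (ex488/em500-530) from TGF-beta-stimulated HEPG2 CAGA-GFP cells, 500 pg/mL final, 18 h at 37 degrees C in DMEM plus 1% FBS, normalized to unstimulated and DMSO-stimulated controls.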
# TDP1 cell noCPT – qHTS for Inhibitors of human tyrosyl-DNA phosphodiesterase 1 (TDP1): qHTS in cells in absence of CPT | 15% of 420,000 active | DT40 Tdp1-/- hTDP1 cells, no CPT, ATP luminescence, 48 h | Potency, µM (titrated, usually from 46.2 µM), for inactives: at the top dose activity change, negative = growth inhibition, actives largely listed as inhibitors; note: % is set by controls: 0 for no effect and ±100 for the full control effect; nearly all actives have a fitted effect of over 55% in size
#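 Cells were dispensed at 400 per well, compounds added by pin tool, plates incubated ≥48 hr at 37 °C, then CellTiter-Glo added for 30 min at room temperature before luminescence reading. Line: DT40 Tdp1-/- complemented with hTDP1; camptothecin omitted.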
# Active calls of the source: *; ? = inconclusive; . = no result shown. Calls come from the whole dose curve; as a rule, active = well fitted curve in the direction sought with a large enough effect; inconclusive = small, poorly fitted or top-dose-only effect, or another doubt; inactive = no such curve, though single readings can be large; an effect the other way counts as inactive or inconclusive. Potency is the fitted concentration of half-maximal effect.
SMILES,TDP1 cell CPT,HT1080 IDH1KD tx,HT1080NT lethal,HepG2 viability,TGFb inhibitor,TDP1 cell noCPT
CN(C)c1ccc(C2SCCN2C(=O)c2ccc([N+](=O)[O-])cc2)cc1 (centres undefined),-13%,-19%,-19%,-1%,-9%,-11%
Cc1ccc(S(=O)(=O)N(CC(=O)NCc2cccnc2)c2ccc(F)cc2)cc1,-25%,14%,0%,-22%,3%,18µM*
CN(CC(=O)Nc1ccc(F)cc1)C(=O)c1cc(-c2cccs2)nn1-c1ccccc1,?,-3%,-4%,1%,8%,13µM*
O=C1NCC(COc2ccc([N+](=O)[O-])cc2)O1 (centres undefined),-3%,6%,6%,-7%,7%,24%
CCC[C@H]1CN(Cc2ccccc2)C(=O)[C@@H]1CC(=O)NC,9%,7%,7%,3%,0%,-16%
Cc1cc(NC(=O)CSc2nc3c(c(=O)n2-c2ccccc2)SC(C)C3)no1 (centres undefined),?,4%,1%,1%,3%,21µM*
CCc1nc2ccc(C(=O)NCCc3c[nH]c4ccccc34)cn2c1N(C)Cc1ccc(N(C)C)cc1,?,3%,6%,-27%,-16%,?
O=C(N=Nc1c(O)[nH]c2ccccc12)c1ccccc1NS(=O)(=O)c1cccs1,16µM*,?,-24%,-15%,-4%,-29%
Cc1ccc(-c2ccc(=O)n(CC(=O)NCCC(C)C)n2)cc1,-7%,-3%,-3%,-8%,-6%,15%
C=CCn1c(SCC(=O)c2cccs2)nnc1-c1cccc(OC)c1,-13%,-25%,?,-19%,?,-25%
CCCCCCCCn1c(=O)c(C(=O)OCC)c(O)c2ccccc21,?,-3%,-3%,-6%,13%,?
COc1cccc(Cn2c(=O)c(-c3ccccc3)nc3cnc(N(C)C)nc32)c1,?,.,.,.,.,2%
COc1ccc(-n2nc(C(=O)NCC(=O)NCc3cccc(F)c3)c3ccccc3c2=O)cc1Cl,-25%,-8%,-1%,-15%,?,?
Cc1ccc(NC(=O)Cn2cnc3c(NCc4ccccc4)ncnc32)cc1C,-8%,6%,17%,-17%,1%,-7%
O=C(C=C=Nc1ccccc1)C(=O)N=C=Cc1ccccc1,1.8µM*,3.7µM*,6.5µM*,-55%,?,4.6µM*
CCOC(=O)C(=CNc1ccc(NC2=NCC(C)S2)cc1)C(=O)OCC (centres undefined),9.2µM*,7%,13%,-11%,-14%,6.5µM*
CC1CCN(c2nc3ccccn3c(=O)c2C=O)CC1,-13%,-6%,4%,3%,0%,0%
COc1ccc(-c2nc3ccc(Cl)cn3c2Cc2cccc(Cl)c2)cc1OC,?,-15%,-19%,-3%,?,?
O=C(c1noc2c1CCCCC2)N1CCN(c2cccc(C(F)(F)F)c2)CC1,?,.,.,-31%,?,16µM*
COCCN(C(=O)CCCC(=O)Nc1ccccn1)C(C(=O)NC1CCCCC1)c1ccc(C)cc1 (centres undefined),-22%,-3%,0%,-13%,-14%,?
COC(=O)c1scc(-c2ccc(C)cc2)c1S(=O)(=O)N1CCN(c2ccc(C(C)=O)cc2)CC1,23µM*,.,.,-36%,?,?
O=CNc1cc(-c2ccccc2Oc2ccccc2)cn2c(-c3ccc(F)cc3)cnc12,?,?,?,-22%,?,10µM*
CCc1ccc(Nc2ncnc3sc4c(c23)CCCC4)cc1,21µM*,.,.,-25%,-3%,18µM*
CN(Cc1ccccc1)c1nc2c(c(=O)[nH]c(=O)n2C)n1CCOc1ccccc1,?,?,-20%,-19%,3%,16µM*
N#CCC(=O)N/N=C\c1cccc(OC/C=C/c2ccccc2)c1,-12%,-1%,-13%,0%,-11%,-3%
SMILES,TDP1 cell CPT,HT1080 IDH1KD tx,HT1080NT lethal,HepG2 viability,TGFb inhibitor,TDP1 cell noCPT
O=C(Nc1ccccn1)c1cccs1,18µM*,-10%,11%,-62%,-1%,26µM*
COc1cccc(CCNC(=O)c2ccc(Cn3c(SCc4ccccc4)nc4cccnc43)cc2)c1,?,.,.,-37%,?,21µM*
CCc1ccc(OCC(=O)N2CCN(c3ccccn3)CC2)c(Br)c1,13µM*,-4%,0%,-3%,3%,?
O/N=C/c1ccc2ccccc2c1,12%,13%,9%,4%,?,5%
COC(=O)c1cc(S(=O)(=O)NCc2ccc(Br)cc2)c[nH]1,-14%,-2%,-2%,-1%,18%,-15%
CC(=O)Nc1ccc(-c2ccnc3c2CC(C(=O)NCCC(F)(F)F)O3)cc1 (centres undefined),13µM*,?,-37%,-3%,0%,15µM*
Cc1cccc(N2CCN(C(=O)C3CCCCC3)CC2)c1C,29µM*,-7%,-2%,-25%,?,18µM*
CCN(CC)CCCNC(=O)c1ccc2c(c1)N(Cc1c(F)cccc1Cl)C(=O)c1ccccc1S2,?,.,.,11µM*,10µM*,15µM*
COc1c(C)cc(C(=O)C2CCCN(C(=O)CCc3scnc3C)C2)cc1C (centres undefined),?,?,-15%,-17%,?,-19%
COc1ccccc1C(CNC(=O)c1ccc(-c2ccccc2Cl)o1)N1CCCC1 (centres undefined),23µM*,21µM*,?,-27%,?,18µM*
Cc1ccc(S(=O)(=O)N(C)CC(=O)Nc2nc3ccccc3s2)cc1,16µM*,-21%,-2%,-31%,-18%,21µM*
O=C(N/N=C/c1ccc(Cl)cc1)c1n[nH]c2c1CCCC2,0.58µM*,0.52µM*,0.41µM*,20%,?,0.92µM*
COC(=O)c1scc(-c2ccc(C)cc2)c1S(=O)(=O)N1CCN(c2cccc(Cl)c2)CC1,18µM*,.,.,-6%,-6%,18µM*
CCC(Cn1nnc2ccccc2c1=O)NC(=O)Nc1ccccc1Cl (centres undefined),-17%,.,.,-19%,-22%,?
COc1ccc(-c2cc(C(F)F)n3ncc(C(=O)Nc4cc(OC)ccc4OC)c3n2)cc1,-23%,.,.,2%,18%,?
COc1cccc2[nH]c3ccccc3c(=O)c12,-94%,2%,2%,-35%,-1%,?
